The source of these data is the supplement of paper PMC10681739.
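Further: Full-length recombinant human ETS1 or RUNX1 bound to double-stranded 36-bp genomic probes on microarrays, detected by protein-specific primary antibody and Alexa488 secondary, spot fluorescence as median of four replicate spots.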

The target of the assay is RUNX1 (UniProt Q01196). The assay can be described thus: RUNX1 binding intensity (PBM fluorescence) in presence of ETS1, normalised to RUNX1-only experiment (arbitrary fluorescence units); higher = stronger binding. The note with it: RUNX1 concentration 2 nM; ETS1 concentration 25 nM. How it is done: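 Cooperative gcPBM on 36-bp genomic probes with neighbouring ETS1 and RUNX1 sites. Recombinant human RUNX1 (2 nM) was incubated alone or with ETS1 (25 nM) and detected with anti-RUNX1 antibody plus Alexa488 secondary. Values are medians over 4 replicate spots; the RUNX1+ETS1 data were normalised to the RUNX1-only data. The probes sit in constant array flanks that are not printed.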
Sequence of RUNX1 (Q01196 whole entry): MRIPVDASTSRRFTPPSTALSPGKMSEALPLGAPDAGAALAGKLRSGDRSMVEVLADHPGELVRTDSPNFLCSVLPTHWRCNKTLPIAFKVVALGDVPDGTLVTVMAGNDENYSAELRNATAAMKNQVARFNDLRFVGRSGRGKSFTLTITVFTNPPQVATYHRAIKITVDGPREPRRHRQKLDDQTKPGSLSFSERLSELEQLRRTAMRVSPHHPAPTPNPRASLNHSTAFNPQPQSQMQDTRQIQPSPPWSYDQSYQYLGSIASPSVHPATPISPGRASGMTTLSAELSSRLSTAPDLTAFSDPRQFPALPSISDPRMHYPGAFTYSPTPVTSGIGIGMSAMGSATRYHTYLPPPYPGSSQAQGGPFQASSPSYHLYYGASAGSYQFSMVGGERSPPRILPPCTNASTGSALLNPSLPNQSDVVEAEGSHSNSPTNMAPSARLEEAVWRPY
As to GTGCCTCACCGCTTCCGGCGCTGCGGGATGACGTCA, the RUNX1 binding intensity was found to be 7320.

Take TCCTCCATGCAGGAAAACCTCTGTGGTCTGGGAGCT: the RUNX1 binding intensity turned out to be 862.

With GTGAGTCACTTCCTGACCATGTGGGTTTTTGGTACG, the RUNX1 binding intensity came to 2090.

Consider TACCAACAGGAATCTTTGGGGTCTAAACCGCAAACA, for which the RUNX1 binding intensity amounted to 5090.

On to TGAGAAAGCTATTTCCGCCCACAAAGAGGCAAGTCT, for which the RUNX1 binding intensity is 1570.

GCTGGGGCAGGAAGCTTCTAGGCCACAGACAGGACG: the RUNX1 binding intensity came out at 865.

In the case of CTCTAGAGGCTTCCTGCCCAACCACCAAGAAAAAGC, the RUNX1 binding intensity came to 1180.

CCAGCCACTTCCGCTCGTCCGCCTAATACCGCGCCT: the RUNX1 binding intensity amounted to 4930.

For CCCATTTCCGAGAGTGGCAGGGCTGGGCGCGGTGGG, the RUNX1 binding intensity was 1420.

With TCTGTTCTTCCTTTTCCTGTGCGGTGTGCCCCAAAC, the RUNX1 binding intensity amounted to 2810.

For the sequence ACCATATCCTGAGAATGAACCATGTGGTGGATGCAC, the RUNX1 binding intensity was 1270.

For the sequence GAAGCGGAAGTCGCTGAGGGGTGGTGAAGCGGTTGG, the RUNX1 binding intensity came to 1010.

In the case of TAGCATGTGAGCTTCCTGTGGGTTTGTGCAGCCCCA, the RUNX1 binding intensity is 1440.

On to GGCCGGCTTCCGGGGCGGGTGGAAAGGAGCCACAAG, for which the RUNX1 binding intensity came out at 1260.

For the sequence TCCCACTGCGACGGAAGCACAGCGGTTAAGATTGCA, the RUNX1 binding intensity is 910.

CCACTGCCGGAAGGGGAACTGTGGGGGTGCGCGAGT: the RUNX1 binding intensity was determined as 1040.

AGGAGTGTCACTTCCTCTTTCCTCACCACAGCCTCC: the RUNX1 binding intensity was 1890.

Consider CCCTGCCATTTCCTGCCCAATACCGCGTATGCAACT, for which the RUNX1 binding intensity was 4240.

For CCGGCAGGAAGTTAGCATGGGCGGACCACACGGGGG, the RUNX1 binding intensity was determined as 1590.

As for CCCTTGCCAGAGGAAGCCACTGCCACCGCAGAAGCA, the RUNX1 binding intensity was 1080.

With CCGCCGACACACTTCCGGCGGCCACCACAGGGTATT, the RUNX1 binding intensity was determined as 1910.

Regarding GTGGGGAGAGGCAGGAAACCGCTGCCGCCGACGGGG, the RUNX1 binding intensity came to 1030.

As to CCTCACAGGGACTTCCTTCCCCGCGGTTCAGGAATC, the RUNX1 binding intensity was 1100.

As for TGTCAGCTGCGTTTCCGCGGTCGCGGGTGAGTGTGC, the RUNX1 binding intensity was 1360.

AGTGGATAGCACTTCCTTCTCTTACCACAGTTCCTT: the RUNX1 binding intensity was determined as 1610.

For TGACATCCTCTGAGGCAGCAAGCTGCGGTGAAGTCT, the RUNX1 binding intensity is 1300.

GCGAAAAACGCGGAAATGCGGTGGCGGCGGCCCGCT: the RUNX1 binding intensity came out at 1210.

For CGGGGCTTCCGGCGCGCTGCCTTGTGGGCACGGTAG, the RUNX1 binding intensity worked out at 1390.

Take AGAAGGAACTACACAGGAAACCCACTGCCTCGATGG: the RUNX1 binding intensity stood at 865.

Turning to AAAGGCGGAAGGGGGGCAGGGAACCCACAAAACAGA, the RUNX1 binding intensity was 857.

GCGCCAGTCACCGTTTCCTGTGGTTTGCTGCCCGCC: the RUNX1 binding intensity was found to be 2810.

As to TCATGCTGCTTCCTGCCCAACCCGCAGTTCCGATAA, the RUNX1 binding intensity stood at 2350.

Turning to AGGGAGCCCTCCATTTCCTGCCCACATTTGTCACCT, the RUNX1 binding intensity was 2260.

On to GGAACAGGAAAAGCCTCCGGCAGCCCCTGCGGGCGG, for which the RUNX1 binding intensity is 920.

In the case of GCCCAGTTCTCGCATCCGGTCTGCGGCGCGCTCGGG, the RUNX1 binding intensity is 1840.

For GGGCGCGACTTCCGGGGCGGCGGTTGCATCAGATTC, the RUNX1 binding intensity is 2100.

AACAGTACTTCCGGGGCAAGTGAGCGCCCACAAGGC: the RUNX1 binding intensity amounted to 1970.

ACAGGAAATGACTTAGGGAAAGTCCCAACCGCAATC: the RUNX1 binding intensity is 1530.

Turning to CAGCAGAGGCGCGGATGTGGTTAAACGAGTGCCGTC, the RUNX1 binding intensity is 3670.

As to GGGAGGCCCCATCCTGTGTGGCTGTGGCTTTTGCCT, the RUNX1 binding intensity is 1020.
